Values joined by “and” are separate entries in the source; they are usually repeats but may differ in a detail not shown here. Identical values can stand only once. Results filed as inconclusive are left out. A number with no mark means an inactive call. Active and inactive are the calls of the source. The call rests on the fitted dose curve; in most records, active means well fitted inhibition curve with a large enough effect; inconclusive means small, poorly fitted or top-dose-only effect; inactive means flat fitted curve, though single readings scatter.
Potency means the concentration at half of the fitted maximal effect.

System in the first experiment: not listed separately
The experiment can be described thus: qHTS profiling for inhibitors of Plasmodium falciparum proliferation (AID 504749). Further: nearly all actives have a fitted effect of over 60% in size.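 On activity, negative = inhibition: 0% = DMSO vehicle and full inhibition = artemisinin control.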 As to conditions: P. falciparum in erythrocytes, SYBR Green DNA, 72 h; at 28.7 µM (top of the series); parasite line A. The method, boiled down: (§1)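 Fluorescence of SYBR Green-bound parasite DNA, read at 485/535 nm, served as the growth measure. Infected erythrocytes were cultured with compound 72 h; artemisinin (0.29 uM) and DMSO wells defined the normalization range.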
Background: In qHTS, concentration-response curves come from the screen itself.
Regarding `ClCC1CO1` (stereo not drawn), the activity, negative = inhibition was 2.63%.

`CCCCCl`: the activity, negative = inhibition is 1.32%.

`C#CC(C)(O)CC` (stereo not drawn): the activity, negative = inhibition was 3.88%.

As to `Clc1ccc(Cl)cc1`, the activity, negative = inhibition is 7.27%.

For the molecule `COCC(C)N(C(=O)CCl)c1c(C)csc1C` (stereo not drawn), the activity, negative = inhibition is 7.86%.

As for `C=CCN(C1=NCCN1)c1c(Cl)cccc1Cl`, the activity, negative = inhibition is 11.1%.

`ClC=C(Cl)Cl`: the activity, negative = inhibition is 6.3%.

Take `N#CC1(N2CCCCC2)CCCCC1`: the activity, negative = inhibition is 7.09%.

On to `COc1ccc2c(c1OC)C(=O)OC2C1c2cc3c(cc2CCN1C)OCO3` (stereo not drawn), for which the activity, negative = inhibition was 9.94%.

As for `S=C(S)N1CCNCC1`, the activity, negative = inhibition is 5.54%.

For the molecule `CCCCCCCCCC(=O)O[C@H]1CC[C@H]2[C@@H]3CCC4=CC(=O)CC[C@]4(C)[C@H]3CC[C@]12C`, the activity, negative = inhibition is 8.28%.

As for `Clc1ccccc1Cl`, the activity, negative = inhibition was 6.5%.

`C[N+]1(C)C2CCC1CC(OC(=O)c1c[nH]c3ccccc13)C2` (stereo not drawn): the activity, negative = inhibition is 3.31%.

Take `c1csc(C2(N3CCCCC3)CCCCC2)c1`: the activity, negative = inhibition is -2.88%.

With `CCNC(C)Cc1cccc(C(F)(F)F)c1` (stereo not drawn), the activity, negative = inhibition was 6.39%.

`CNC1(c2ccccc2Cl)CCCCC1=O` (stereo not drawn): the activity, negative = inhibition is 12.4%.

Regarding `[O]=[Cr](=[O])([OH])[O][Cr](=[O])(=[O])[OH]`, the activity, negative = inhibition was -8.13% and -2.73%.

`O=P(O)(O)C(Cl)(Cl)P(=O)(O)O`: the activity, negative = inhibition is 6.37%.

As to `CCCC(C)C1(CC)C(=O)NC(=O)NC1=O` (stereo not drawn), the activity, negative = inhibition is 2.58%.

Regarding `ClC(Cl)(Cl)Cl`, the activity, negative = inhibition was 12.6%.

Turning to `CCC1C(C)=NN=C(c2ccc(OC)c(OC)c2)c2cc(OC)c(OC)cc21` (stereo not drawn), the activity, negative = inhibition is 12.9%.

`COC([CH2][Hg])CNC(=O)c1ccccc1OCC(=O)O` (stereo not drawn): the activity, negative = inhibition was 6.16%.

The same experiment, now with this note: P. falciparum in erythrocytes, SYBR Green DNA, 72 h; at 28.7 µM (top of the series); parasite line B.
Take `ClCC1CO1` (stereo not drawn): the activity, negative = inhibition was -1.12%.

As for `CCCCCl`, the activity, negative = inhibition is 10.6%.

Consider `C#CC(C)(O)CC` (stereo not drawn), for which the activity, negative = inhibition is -6.77%.

For the molecule `COCC(C)N(C(=O)CCl)c1c(C)csc1C` (stereo not drawn), the activity, negative = inhibition was -2.46%.

Regarding `C=CCN(C1=NCCN1)c1c(Cl)cccc1Cl`, the activity, negative = inhibition is 1.37%.

As for `ClC=C(Cl)Cl`, the activity, negative = inhibition was 0.959%.

As for `N#CC1(N2CCCCC2)CCCCC1`, the activity, negative = inhibition is 1.5%.

With `COc1ccc2c(c1OC)C(=O)OC2C1c2cc3c(cc2CCN1C)OCO3` (stereo not drawn), the activity, negative = inhibition is 3.46%.

Turning to `CN1CCCC(=C(c2cccs2)c2cccs2)C1`, the activity, negative = inhibition is -19.2%.

Turning to `S=C(S)N1CCNCC1`, the activity, negative = inhibition is 4.75%.

`CCCCCCCCCC(=O)O[C@H]1CC[C@H]2[C@@H]3CCC4=CC(=O)CC[C@]4(C)[C@H]3CC[C@]12C`: the activity, negative = inhibition was -5.1%.

With `C[N+]1(C)C2CCC1CC(OC(=O)c1c[nH]c3ccccc13)C2` (stereo not drawn), the activity, negative = inhibition is 10.8%.

For the molecule `c1csc(C2(N3CCCCC3)CCCCC2)c1`, the activity, negative = inhibition is 1.73%.

For the molecule `C[C@H]1CCC[C@H](O)CCCCCc2cc(O)cc(O)c2C(=O)O1`, the activity, negative = inhibition is -17.3%.

Turning to `[O]=[Cr](=[O])([OH])[O][Cr](=[O])(=[O])[OH]`, the activity, negative = inhibition was -2.72% and -3.46%.

Consider `O=P(O)(O)C(Cl)(Cl)P(=O)(O)O`, for which the activity, negative = inhibition is 14%.

With `CCCC(C)C1(CC)C(=O)NC(=O)NC1=O` (stereo not drawn), the activity, negative = inhibition is 0.184%.

Take `ClC(Cl)(Cl)Cl`: the activity, negative = inhibition is 5.77%.

With `CCC1C(C)=NN=C(c2ccc(OC)c(OC)c2)c2cc(OC)c(OC)cc21` (stereo not drawn), the activity, negative = inhibition is 13.3%.

Take `COC([CH2][Hg])CNC(=O)c1ccccc1OCC(=O)O` (stereo not drawn): the activity, negative = inhibition is 2.49%.

Still in this experiment, the particulars now being: P. falciparum in erythrocytes, SYBR Green DNA, 72 h; parasite line A.
Consider `CN1C2CCC1CC(OC(c1ccccc1)c1ccc(Cl)cc1)C2` (stereo not drawn), for which the Potency is 5.01 µM (active).

With `[Cl-].[Cl-].[Hg+2]`, the Potency was 7.94 µM (active).

For the molecule `CN1[C@@H]2CC[C@H]1CC(OC1c3ccccc3CCc3ccccc31)C2` (stereo partly drawn), the Potency was 3.98 µM (active).

Turning to `c1ccc(C2(N3CCCC3)CCCCC2)cc1`, the Potency was 12.6 µM (active).

Still in this experiment, the particulars now being: P. falciparum in erythrocytes, SYBR Green DNA, 72 h; parasite line B.
As to `CNC(=O)Oc1ccccc1C(=O)Nc1ccccc1`, the Potency was 11.2 µM (active).

Turning to `CN1C2CCC1CC(OC(c1ccccc1)c1ccc(Cl)cc1)C2` (stereo not drawn), the Potency is 7.08 µM (active).

For `F/C(COc1ccc2c(c1)[nH]c1ccccc12)=C1/CN2CCC1CC2`, the Potency is 10 µM (active).

With `[Cl-].[Cl-].[Hg+2]`, the Potency is 8.91 µM (active).

The test system of a further experiment is 3D7. Described as above. As to conditions: P. falciparum in erythrocytes, SYBR Green DNA, 72 h; series mostly up to 28.7 µM. The method, boiled down:
as §1
On to `CNC(=O)Oc1ccccc1C(=O)Nc1ccccc1`, for which the Potency result was “inactive”.

As for `ClCC1CO1` (stereo not drawn), the Potency result was “inactive”.

Consider `CCCCCl`, for which the Potency entry is “inactive”.

As for `C#CC(C)(O)CC` (stereo not drawn), the Potency result was “inactive”.

Turning to `Clc1ccc(Cl)cc1`, the Potency entry was “inactive”.

Regarding `CN1C2CCC1CC(OC(c1ccccc1)c1ccc(Cl)cc1)C2` (stereo not drawn), the Potency is 12.6 µM (active).

As to `COCC(C)N(C(=O)CCl)c1c(C)csc1C` (stereo not drawn), the Potency result was “inactive”.

Turning to `C=CCN(C1=NCCN1)c1c(Cl)cccc1Cl`, the Potency result is “inactive”.

As for `ClC=C(Cl)Cl`, the Potency result was “inactive”.

`N#CC1(N2CCCCC2)CCCCC1`: the Potency entry is “inactive”.

Take `COc1ccc2c(c1OC)C(=O)OC2C1c2cc3c(cc2CCN1C)OCO3` (stereo not drawn): the Potency entry is “inactive”.

Turning to `CN1CCCC(=C(c2cccs2)c2cccs2)C1`, the Potency result was “inactive”.

With `S=C(S)N1CCNCC1`, the Potency result was “inactive”.

As to `Clc1ccccc1Cl`, the Potency entry was “inactive”.

Turning to `C[N+]1(C)C2CCC1CC(OC(=O)c1c[nH]c3ccccc13)C2` (stereo not drawn), the Potency result is “inactive”.

In the case of `c1csc(C2(N3CCCCC3)CCCCC2)c1`, the Potency entry is “inactive”.

Turning to `C[C@H]1CCC[C@H](O)CCCCCc2cc(O)cc(O)c2C(=O)O1`, the Potency entry was “inactive”.

Regarding `CCNC(C)Cc1cccc(C(F)(F)F)c1` (stereo not drawn), the Potency entry is “inactive”.

`CNC1(c2ccccc2Cl)CCCCC1=O` (stereo not drawn): the Potency entry is “inactive”.

Regarding `[O]=[Cr](=[O])([OH])[O][Cr](=[O])(=[O])[OH]`, the Potency entry was “inactive”.

For the molecule `[Cl-].[Cl-].[Hg+2]`, the Potency was 12.6 µM (active).

In the case of `CN1[C@@H]2CC[C@H]1CC(OC1c3ccccc3CCc3ccccc31)C2` (stereo partly drawn), the Potency entry was “inactive”.

Regarding `O=P(O)(O)C(Cl)(Cl)P(=O)(O)O`, the Potency result is “inactive”.

Take `CCCC(C)C1(CC)C(=O)NC(=O)NC1=O` (stereo not drawn): the Potency entry is “inactive”.

On to `c1ccc(C2(N3CCCC3)CCCCC2)cc1`, for which the Potency is 12.6 µM (active).

Consider `ClC(Cl)(Cl)Cl`, for which the Potency result is “inactive”.

Turning to `CCC1C(C)=NN=C(c2ccc(OC)c(OC)c2)c2cc(OC)c(OC)cc21` (stereo not drawn), the Potency entry was “inactive”.

Regarding `COC([CH2][Hg])CNC(=O)c1ccccc1OCC(=O)O` (stereo not drawn), the Potency result is “inactive”.

For the origin of these results see PubChem BioAssay (NCATS).
